Measured values reported in PubChem BioAssay (NCATS).
Several values for one entry are separate records, joined by “and”; a condition that tells them apart may be missing. Identical values can stand only once. Inconclusive results are not listed. Activity calls are given as the source filed them. Unless noted, calls come from the whole dose curve.

Assays:
[1] = Cell Viability - HepG2 (AID 433); settings: qHTS;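 note: potency is the fitted concentration of half-maximal effect; potency for ATP loss meaning cytotoxicity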
In short: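 Read-out is luciferase-based quantitation of cellular ATP as a measure of viable HepG2 cells after 40 h treatment at 37 °C. Signal decrease is scaled between DMSO-only and 100 uM tamoxifen controls, with AC50 fitted by the Hill equation.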

[2] = Cell Viability - N2a (AID 540; active = well fitted cell-killing curve with a large enough effect; note: nearly all actives have a fitted effect of over 45% in size; note: potency is the fitted concentration of half-maximal effect;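 for activity change, negative = cytotoxicity: plate controls were DMSO alone for no effect and tamoxifen control for full effect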); settings: N2a mouse neuroblastoma cell viability; activity change, negative = cytotoxicity: at 92.2 µM (top of the series)
In short: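 First, 1500 N2a cells per well incubate 5 hr at 37 °C; next, compounds are added and incubated 40 hr at 37 °C; finally CellTiter-Glo is added and luminescence read after 20 min, with AC50 derived by Hill modeling.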

[3] = target: Estrogen receptor (Homo sapiens) (UniProt P03372); assay: qHTS assay for small molecule antagonists of estrogen receptor alpha signaling (AID 588513; active = well fitted curve in the direction sought with a large enough effect in the signal ratio, with a control signal flat, not every such curve was filed as active; the % refers to the signal ratio; note: % is set by controls: 0 for no effect and ±100 for the full control effect); settings: ER-alpha-UAS-bla HEK293, beta-lactamase ratio, antagonist mode; series mostly up to 76.9 µM
In short: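 Fluorescence from CCF4 substrate after 2 h at room temperature gave reporter activity; cells had been exposed to compound and 0.5nM 17-beta-estradiol for 18 h at 37 C. Hill-equation fitting yielded IC50 and maximal response.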

[4] = target: Glucocorticoid receptor (Homo sapiens) (UniProt P04150); assay: qHTS assay for small molecule agonists of glucocorticoid receptor signaling (AID 588532; active = well fitted curve in the direction sought with a large enough effect in the signal ratio, with a control signal flat; the % refers to the signal ratio;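 note: 100% = dexamethasone at 0.1 µM and 0% = DMSO only wells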); settings: HeLa MMTV-bla, beta-lactamase ratio, agonist, 18 h; stronger effect = higher value; percent of dexamethasone control, DMSO zero
In short: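 MMTV-bla HeLa beta-lactamase reporter cells in 1% charcoal/dextran FBS medium, compounds up to 92 uM for 18 h at 37 C, CCF4 readout; normalized to 0.1 uM dexamethasone (100%), EC50 and efficacy from Hill fits.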

[5] = target: Glucocorticoid receptor (Homo sapiens) (UniProt P04150); assay: qHTS assay for small molecule antagonists of glucocorticoid receptor signaling (AID 588533; active = well fitted inhibition curve with a large enough effect in the signal ratio, with a control signal flat, not every such curve was filed as active; the % refers to the signal ratio; note: % is set by controls: 0 for no effect and ±100 for the full control effect); settings: HeLa MMTV-bla, GRE beta-lactamase ratio, antagonist mode, 18 h; series mostly up to 76.8 µM
In short: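 Antagonist-mode qHTS: compound titrations added to GRE-bla HeLa cells, then dexamethasone 2 nM final; 18 h, 37 C. CCF4 FRET fluorescence normalized to dexamethasone and DMSO; IC50 from Hill fit.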

[6] = target: Peroxisome proliferator-activated receptor delta (Homo sapiens) (UniProt Q03181); assay: qHTS assay for small molecule agonists of peroxisome proliferator-activated receptor delta signaling (AID 588534); settings: HEK293T PPARdelta-UAS-bla, beta-lactamase ratio, 18 h; series mostly up to 76.7 µM;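 note: 0% = DMSO basal wells and 100% = positive control agonist at 10 µM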
In short: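 Reporter cells were plated and held 5 hrs at 37 C before compounds were added. After 18 hrs at 37 C, CCF4 dye was loaded for 2 hrs at RT and fluorescence measured.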

[7] = target: Peroxisome proliferator-activated receptor gamma (Homo sapiens) (UniProt P37231); assay: qHTS assay for small molecule agonists of peroxisome proliferator-activated receptor gamma signaling (AID 588536; active = well fitted curve in the direction sought with a large enough effect in the signal ratio, with a control signal flat, not every such curve was filed as active; the % refers to the signal ratio;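 note: 0% = DMSO basal wells and 100% = rosiglitazone at 2 µM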); settings: HEK293 PPARg-UAS-bla, beta-lactamase ratio, 16 h, percent of rosiglitazone response, DMSO as zero; series mostly up to 76.7 µM
In short: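 Ratiometric blue/green fluorescence (405 nm excitation; 460 and 530 nm emission) from CCF4-loaded HEK293 reporter cells serves as signal. Exposure to test compounds lasts 16 h at 37 C in medium containing 1% charcoal/dextran-treated serum.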

[8] = target: Peroxisome proliferator-activated receptor gamma (Homo sapiens) (UniProt P37231); assay: qHTS assay for small molecule antagonists of peroxisome proliferator-activated receptor gamma signaling (AID 588537; active = well fitted inhibition curve with a large enough effect in the signal ratio, with a control signal flat, not every such curve was filed as active; the % refers to the signal ratio;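 note: reporter cells co-stimulated with 50 nM rosiglitazone agonist during compound treatment; % of control where 0% means no effect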); settings: HEK293 PPARg-UAS-bla, beta-lactamase ratio, antagonist mode; series mostly up to 76.8 µM
In short: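 Step one: plate 3000 HEK293 UAS-bla cells per well in medium with 1% stripped serum and hold 6-6.5 h at 37 C. Step two: add compound and 50 nM agonist for 16 h. Step three: CCF4 loading, fluorescence read.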

[9] = target: Thyroid hormone receptor beta (Homo sapiens) (UniProt P10828); assay: qHTS assay for small molecule agonists of thyroid hormone receptor beta signaling (AID 588545); settings: TR-UAS-bla GripTite HEK 293, beta-lactamase ratio, agonist mode, 18 h; series mostly up to 76.7 µM
In short: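 Cells (2500/well) were seeded, incubated 4 hrs at 37 C, dosed with a compound series, incubated 18 hrs, loaded with CCF4 dye for 2 hrs at RT, then read for fluorescence. Data were scaled between DMSO (0%) and 10 nM T3 (100%).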

[10] = Cell Viability - MRC5 (AID 434); settings: MRC5 lung fibroblast viability, qHTS;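 note: potency is the fitted concentration of half-maximal effect; potency reflects cytotoxicity seen as loss of intracellular ATP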
In short: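 MRC5 normal human lung fibroblasts, 1500 cells/well, exposed to compound for 40 hr at 37 C. Cellular ATP was read by CellTiter-Glo luminescence; data normalized to DMSO and 100 uM tamoxifen, with AC50 from Hill fits.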

[11] = MultiTox-Fluor Cytotoxicity Assay - LYMP1-001 - Live Cells (AID 947; active = well fitted cell-killing curve with a large enough effect;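 note: 0% = DMSO only and full inhibition = tetraoctylammonium bromide control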); settings: LYMP1-001 lymphoblastoid cells, live-cell protease fluorescence viability; series mostly up to 92.2 µM
[12] = target: Vitamin D3 receptor (Homo sapiens) (UniProt P11473); assay: qHTS assay for small molecule antagonists of vitamin D receptor signaling (AID 588541); settings: HEK293T VDR-UAS-bla, beta-lactamase ratio, antagonist mode; series mostly up to 76.7 µM;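 note: receptor activated by calcitriol during compound treatment; % is set by controls: 0 for no effect and ±100 for the full control effect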
In short: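 VDR-UAS-bla HEK293T cells in 2% charcoal-stripped FBS were stimulated with 1-alpha,25-dihydroxyvitamin D3 (3 nM final) plus compound for 16 h at 37 C. The beta-lactamase CCF4 readout was normalized to 50 nM agonist and DMSO, and Hill fits gave IC50.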

[13] = qHTS assay for small molecule agonists of the antioxidant response element (ARE) signaling pathway (AID 651741; active = well fitted activation curve with a large enough effect in the signal ratio; the % refers to the signal ratio; note: potency is the fitted concentration of half-maximal effect; for activation: % of control where 0% means no effect); settings: HepG2 ARE-bla reporter, beta-lactamase FRET ratio, 16 h; series mostly up to 96 µM
In short: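 HepG2 ARE-bla cells plated at 2,000 cells/well and incubated 5 h at 37 C/5% CO2 received 23 nL compound in DMSO. After 16 h at 37 C, LiveBLAzer B/G FRET substrate was applied for 2 h at room temperature and fluorescence read.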

[14] = target: Bile acid receptor (Homo sapiens) (UniProt Q96RI1); assay: qHTS assay for small molecule agonists of farnesoid X receptor signaling (AID 588527); settings: HEK293T FXR-UAS-bla, beta-lactamase ratio, 16 h; stronger effect = higher value;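 note: 0% = vehicle basal and 100% = reference agonist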
In short: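 Agonist-mode beta-lactamase reporter in GeneBLAzer FXR-UAS-bla HEK293T cells, titration up to 92 uM, 16 h exposure at 37 C, CCF4 fluorescence. Response scaled to DMSO (0%) and 100 uM chenodeoxycholic acid (100%), then Hill-fitted for EC50 and efficacy.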

[15] = target: Thyroid hormone receptor beta (Homo sapiens) (UniProt P10828); assay: qHTS assay for small molecule antagonists of thyroid hormone receptor beta signaling (AID 588547; active = well fitted inhibition curve with a large enough effect in the signal ratio, with a control signal flat, not every such curve was filed as active; the % refers to the signal ratio;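 note: cells stimulated with 0.4 nM T3 agonist during compound exposure; % is set by controls: 0 for no effect and ±100 for the full control effect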); settings: TR-UAS-bla HEK293, beta-lactamase ratio, antagonist mode, 18 h
In short: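 TR-UAS-bla GripTite HEK293 cells in 2% charcoal/dextran FBS medium; compounds 0.59 nM to 92 uM with T3 at 0.4nM final, 18 h at 37 C. Beta-lactamase read by CCF4 fluorescence (460/530 nm); Hill fits gave IC50 and efficacy.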

[16] = qHTS assay for small molecule disruptors of the mitochondrial membrane potential - 1 hr assay (AID 651754); settings: series mostly up to 92.2 µM; note: % is set by controls: 0 for no effect and ±100 for the full control effect; nearly all actives have a fitted effect of over 35% in size
In short: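 Steps: seed HepG2 cells and let attach overnight; pin-transfer compound or vehicle; incubate 1 hr at 37C; add Mito-MPS dye for 30 min; read two-channel fluorescence for monomer and aggregate forms.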

[17] = qHTS assay for small molecule activators of the p53 signaling pathway (AID 651743; active = well fitted activation curve with a large enough effect in the signal ratio, not every such curve was filed as active; the % refers to the signal ratio; note: potency is the fitted concentration of half-maximal effect; for activation: % of control where 0% means no effect); settings: HCT-116 p53RE-bla, beta-lactamase FRET ratio, 16 h; activation: stronger effect = higher value
In short: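 HCT-116 p53RE-bla, 4,000 cells/well; 5 h settle; cpd/DMSO 16 h, 37 C; LiveBLAzer B/G 2 h RT; fluorescence intensity.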

[18] = qHTS assay for small molecule antagonists of peroxisome proliferator-activated receptor delta signaling (AID 588535; active = well fitted inhibition curve with a large enough effect in the signal ratio, with a control signal flat, not every such curve was filed as active; the % refers to the signal ratio;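 for max response: cells co-treated with a PPAR-delta agonist as stimulator during compound exposure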); settings: HEK293T PPARd-UAS-bla, beta-lactamase FRET ratio, 18 h; 460 nm channel
In short: (§1)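 Cells were seeded at 4000 per well in assay medium containing 2% charcoal/dextran FBS and held 5 hrs at 37 C. Compounds were then added for 18 hrs. CCF4 substrate was applied for 2 hrs at room temperature before fluorescence reading.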

[19] = target: Peroxisome proliferator-activated receptor delta (Homo sapiens) (UniProt Q03181); assay: as above; settings: HEK293T PPARd-UAS-bla, beta-lactamase FRET ratio, 18 h; series mostly up to 76.7 µM
In short: as §1

[20] = Cell Viability - BJ (AID 421); settings: BJ fibroblast viability, qHTS;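 note: potency is the fitted concentration of half-maximal effect; cells exposed to compound for 40 hours at 37 °C before readout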
In short: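 Cytotoxicity as drop in intracellular ATP (CellTiter-Glo, 20 min RT) after 40 hr compound exposure of BJ fibroblasts at 37 °C. Titrations scaled between DMSO and 100 uM tamoxifen, Hill-fitted for AC50.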

Sequence of Peroxisome proliferator-activated receptor gamma (Homo sapiens) (P37231 whole entry, looked up): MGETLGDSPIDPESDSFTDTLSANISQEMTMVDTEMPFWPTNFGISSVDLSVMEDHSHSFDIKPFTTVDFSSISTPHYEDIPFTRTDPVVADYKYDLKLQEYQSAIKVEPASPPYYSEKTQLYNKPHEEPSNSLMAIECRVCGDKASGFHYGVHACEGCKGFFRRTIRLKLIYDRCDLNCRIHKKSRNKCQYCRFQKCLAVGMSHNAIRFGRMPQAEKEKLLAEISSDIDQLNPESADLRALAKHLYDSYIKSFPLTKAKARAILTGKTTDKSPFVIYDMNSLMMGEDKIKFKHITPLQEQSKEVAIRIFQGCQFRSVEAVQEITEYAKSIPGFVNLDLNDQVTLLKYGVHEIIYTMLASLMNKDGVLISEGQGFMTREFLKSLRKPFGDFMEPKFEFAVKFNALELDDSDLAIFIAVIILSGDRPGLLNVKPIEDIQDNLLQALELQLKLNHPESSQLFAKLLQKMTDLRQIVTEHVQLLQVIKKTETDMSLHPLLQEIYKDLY
Sequence of Vitamin D3 receptor (Homo sapiens) (P11473 whole entry, looked up): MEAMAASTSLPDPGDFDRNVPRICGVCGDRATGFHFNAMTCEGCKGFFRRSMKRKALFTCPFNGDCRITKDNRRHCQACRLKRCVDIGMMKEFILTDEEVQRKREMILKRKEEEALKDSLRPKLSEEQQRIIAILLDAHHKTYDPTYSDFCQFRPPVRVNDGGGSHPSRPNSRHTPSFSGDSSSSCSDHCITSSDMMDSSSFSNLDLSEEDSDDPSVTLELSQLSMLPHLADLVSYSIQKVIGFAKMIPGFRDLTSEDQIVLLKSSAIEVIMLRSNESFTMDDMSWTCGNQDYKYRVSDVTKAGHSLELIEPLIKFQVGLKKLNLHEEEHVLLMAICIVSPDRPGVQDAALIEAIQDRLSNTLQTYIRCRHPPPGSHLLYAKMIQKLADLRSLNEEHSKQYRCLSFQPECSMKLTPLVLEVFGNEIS
Sequence of Glucocorticoid receptor (Homo sapiens) (P04150 whole entry, looked up): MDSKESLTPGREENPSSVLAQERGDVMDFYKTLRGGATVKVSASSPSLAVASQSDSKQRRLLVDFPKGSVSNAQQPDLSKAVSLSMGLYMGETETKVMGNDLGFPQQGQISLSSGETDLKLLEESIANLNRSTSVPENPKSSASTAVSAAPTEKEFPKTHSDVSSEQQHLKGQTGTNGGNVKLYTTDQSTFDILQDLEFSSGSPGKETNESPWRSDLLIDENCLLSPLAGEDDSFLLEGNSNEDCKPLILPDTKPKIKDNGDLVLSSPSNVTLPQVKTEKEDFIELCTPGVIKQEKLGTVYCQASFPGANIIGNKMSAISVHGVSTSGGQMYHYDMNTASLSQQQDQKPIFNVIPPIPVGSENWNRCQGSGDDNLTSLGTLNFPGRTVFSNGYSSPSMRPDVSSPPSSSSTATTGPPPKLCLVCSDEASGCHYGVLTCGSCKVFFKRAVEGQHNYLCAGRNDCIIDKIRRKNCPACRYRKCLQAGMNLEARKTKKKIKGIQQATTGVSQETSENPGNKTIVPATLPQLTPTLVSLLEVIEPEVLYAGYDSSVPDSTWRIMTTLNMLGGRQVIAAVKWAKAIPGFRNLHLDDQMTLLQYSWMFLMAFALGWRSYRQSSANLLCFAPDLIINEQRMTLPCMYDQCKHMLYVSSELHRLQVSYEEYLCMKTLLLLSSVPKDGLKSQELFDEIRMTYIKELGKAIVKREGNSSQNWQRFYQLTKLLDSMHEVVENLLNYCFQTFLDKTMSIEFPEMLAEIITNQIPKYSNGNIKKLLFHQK
Sequence of Peroxisome proliferator-activated receptor delta (Homo sapiens) (Q03181 whole entry, looked up): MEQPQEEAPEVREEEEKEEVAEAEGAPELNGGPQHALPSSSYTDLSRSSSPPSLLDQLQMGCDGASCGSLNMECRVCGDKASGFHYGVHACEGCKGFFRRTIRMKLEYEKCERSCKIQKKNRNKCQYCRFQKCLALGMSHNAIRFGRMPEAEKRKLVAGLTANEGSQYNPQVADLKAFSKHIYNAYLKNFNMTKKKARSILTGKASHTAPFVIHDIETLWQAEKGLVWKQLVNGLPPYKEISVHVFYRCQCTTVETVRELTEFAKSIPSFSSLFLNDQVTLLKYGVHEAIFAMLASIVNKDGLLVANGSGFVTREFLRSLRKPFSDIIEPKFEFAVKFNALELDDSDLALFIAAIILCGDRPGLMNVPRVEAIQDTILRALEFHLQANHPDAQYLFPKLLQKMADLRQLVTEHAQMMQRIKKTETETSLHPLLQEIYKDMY
Sequence of Bile acid receptor (Homo sapiens) (Q96RI1 whole entry, looked up): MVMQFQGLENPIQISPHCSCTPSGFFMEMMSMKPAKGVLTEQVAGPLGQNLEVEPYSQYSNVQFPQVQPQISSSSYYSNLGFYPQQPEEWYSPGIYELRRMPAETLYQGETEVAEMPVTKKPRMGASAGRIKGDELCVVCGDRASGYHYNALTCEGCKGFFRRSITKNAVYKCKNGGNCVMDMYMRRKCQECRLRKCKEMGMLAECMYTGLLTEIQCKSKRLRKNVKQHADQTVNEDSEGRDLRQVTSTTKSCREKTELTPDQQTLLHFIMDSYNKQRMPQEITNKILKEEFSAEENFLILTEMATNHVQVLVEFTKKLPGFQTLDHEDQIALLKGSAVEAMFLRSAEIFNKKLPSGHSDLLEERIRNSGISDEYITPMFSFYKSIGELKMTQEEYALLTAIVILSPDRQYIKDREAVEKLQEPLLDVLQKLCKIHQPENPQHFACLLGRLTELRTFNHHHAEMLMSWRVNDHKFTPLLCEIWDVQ
Sequence of Estrogen receptor (Homo sapiens) (P03372 whole entry, looked up): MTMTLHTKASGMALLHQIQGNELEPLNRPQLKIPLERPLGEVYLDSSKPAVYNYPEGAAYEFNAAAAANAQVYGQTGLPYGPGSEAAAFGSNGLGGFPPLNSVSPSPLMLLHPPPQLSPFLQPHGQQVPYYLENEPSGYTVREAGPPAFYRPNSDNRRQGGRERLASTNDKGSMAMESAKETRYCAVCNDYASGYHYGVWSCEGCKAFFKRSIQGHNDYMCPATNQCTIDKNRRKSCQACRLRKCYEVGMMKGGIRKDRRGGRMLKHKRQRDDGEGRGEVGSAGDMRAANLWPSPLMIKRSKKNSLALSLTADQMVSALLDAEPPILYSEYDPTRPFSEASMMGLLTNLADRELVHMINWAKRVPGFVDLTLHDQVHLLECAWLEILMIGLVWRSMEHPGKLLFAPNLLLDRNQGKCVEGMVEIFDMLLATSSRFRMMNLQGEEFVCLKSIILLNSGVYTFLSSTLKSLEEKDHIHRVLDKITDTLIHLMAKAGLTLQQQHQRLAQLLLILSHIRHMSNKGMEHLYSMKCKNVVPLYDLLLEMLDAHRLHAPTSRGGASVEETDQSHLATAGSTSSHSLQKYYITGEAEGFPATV
Sequence of Thyroid hormone receptor beta (Homo sapiens) (P10828 whole entry, looked up): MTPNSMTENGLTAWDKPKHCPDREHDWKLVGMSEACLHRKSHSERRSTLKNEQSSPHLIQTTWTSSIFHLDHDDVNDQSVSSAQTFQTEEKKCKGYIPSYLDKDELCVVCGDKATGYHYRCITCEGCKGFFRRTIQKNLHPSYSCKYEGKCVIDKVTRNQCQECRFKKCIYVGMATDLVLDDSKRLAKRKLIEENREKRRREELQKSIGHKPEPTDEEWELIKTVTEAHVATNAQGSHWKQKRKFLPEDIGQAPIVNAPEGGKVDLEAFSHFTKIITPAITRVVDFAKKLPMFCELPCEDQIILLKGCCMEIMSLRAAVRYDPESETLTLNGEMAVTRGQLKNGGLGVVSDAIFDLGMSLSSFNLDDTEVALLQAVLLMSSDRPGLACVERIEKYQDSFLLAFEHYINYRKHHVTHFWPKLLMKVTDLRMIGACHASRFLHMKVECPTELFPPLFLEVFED

c1ccoc1
inactive: Potency [1] > 92 µM | Potency [2] | Potency [3] | activation [4] -5.47% | outcome [5] | outcome [6] | outcome [7] | Potency [8] | Potency [9]

Nc1ccccc1-c1ccccc1
active: Potency [13] 42.2 µM
inactive: Potency [10] > 92 µM | Potency [2] | outcome [11] | Potency [3] | activation [4] -2.58% | outcome [5] | outcome [7] | outcome [12] | Potency [9]

N#CCBr
active: Potency [13] 16.8 µM
inactive: Potency [10] > 92 µM | Potency [2] | Potency [3] | activation [14] -0.961% | activation [4] -5.38% | outcome [12] | Potency [9] | activity change % (negative = inhibition) [15] 11.7% | Potency [16]

CC[N+](=O)[O-]
inactive: Potency [1] > 92 µM | Potency [10] > 92 µM | Potency [2] | outcome [11] | activation [4] 5.8% | outcome [5] | outcome [6] | outcome [7] | Potency [8] | outcome [12] | activity change % (negative = inhibition) [15] -0.712% | Potency [13] | activation [17] -3.29% | Potency [16]

CCBr
inactive: Potency [1] > 92 µM | Potency [2] | Potency [3] | activation [4] 4.52% | outcome [5] | outcome [6] | outcome [19] | outcome [12] | Potency [9] | activity change % (negative = inhibition) [15] -4.65% | Potency [13] | activation [17] 1.32% | Potency [16]
13.3%: max response [18]

Oc1cc(Cl)c(Cl)c(Cl)c1Cl
inactive: activation [4] 5.92% | Potency [9]
active: Potency [1] 53.3 µM | Potency [2] 31.6 µM | Potency [13] 11.9 µM | Potency [17] 39.8 µM

CCOC(=O)CC(SP(=O)(OC)OC)C(=O)OCC (centres undefined)
active: Potency [13] 42.2 µM
inactive: Potency [1] > 92 µM | Potency [10] > 92 µM | Potency [2] | outcome [11] | activation [14] -1.01% and 1.76% | activation [4] 2.95% | outcome [5] | outcome [6] | outcome [7] | Potency [8] | Potency [9] | activation [17] -0.7% and -2.82% | Potency [16]

ClCCOCOCCCl
inactive: Potency [10] > 92 µM | outcome [11] | activation [14] 0.794% | activation [4] -0.285% | outcome [5] | outcome [7] | Potency [8] | outcome [12] | activity change % (negative = inhibition) [15] 10.8% | Potency [16]

OCCOCCO
5.13%: max response [18]
inactive: Potency [1] > 92 µM | Potency [10] > 92 µM | Potency [2] | outcome [11] | Potency [3] | activation [14] -2.87% | activation [4] -0.687% | outcome [5] | outcome [6] | outcome [19] | outcome [7] | Potency [8] | outcome [12] | Potency [9] | activity change % (negative = inhibition) [15] -14.9% | Potency [16]

O=[N+]([O-])c1cccc(O)c1
inactive: Potency [1] > 92 µM | Potency [10] > 92 µM | outcome [11] | activation [14] -2.84% | outcome [6] | outcome [7] | outcome [12] | activity change % (negative = inhibition) [15] 6.02% | activation [17] -2.9%

Clc1cccc2ccccc12
inactive: Potency [10] > 92 µM | Potency [2] | outcome [6] | outcome [19] | Potency [9] | activity change % (negative = inhibition) [15] -4.95% | Potency [13] | Potency [16]
-15.1%: max response [18]

O=Cc1ccc(Cl)cc1Cl
inactive: Potency [1] > 92 µM | Potency [10] > 92 µM | Potency [2] | outcome [11] | outcome [5] | outcome [6] | outcome [19] | outcome [7] | Potency [8] | outcome [12] | Potency [9] | activity change % (negative = inhibition) [15] 0.009% | Potency [16]
-26.8%: max response [18]

C=C(Cl)CSC(=S)N(CC)CC
inactive: Potency [1] > 92 µM | Potency [10] > 92 µM | Potency [2] | outcome [11] | activation [14] 1.19% | outcome [6] | outcome [19] | Potency [8] | outcome [12] | activation [17] -1.91%
-17.2%: max response [18]

C=CC(=O)OCCO
inactive: Potency [20] > 92 µM | Potency [1] > 92 µM | Potency [2] | outcome [11] | activation [4] 19.7% | outcome [19] | outcome [12] | Potency [9] | activity change % (negative = inhibition) [15] 12.5% | activation [17] 1.07%
-1.31%: max response [18]
active: Potency [13] 37.6 µM
